Screens as filed in PubChem BioAssay.
VDR inh: blocks the human vitamin D receptor. VDR-SRC2-3 peptide fluorescence polarization, 2 h. AID 504847. actives 0.93% (n = 400,000). P11473. Potency, µM, without a hit: max response, negative = inhibition, actives largely listed as inhibitors; also: % is scaled to controls: 0 for no effect and ±100 for the full control effect
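Signal is fluorescence polarization, reporting how far test compounds block the interaction of VDR with the SRC2-3 coregulator peptide after a 2 h room-temperature incubation.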
BAZ2B block: inhibitors of human BAZ2B bromodomain; AlphaScreen BAZ2B-H3K14Ac peptide displacement; Potency, µM (highest dose often 114 µM), for the others: at the top dose activity change, negative = inhibition, most hits filed as inhibitors; actives 4.4% (n = 360,000); also: % is scaled to controls: 0 for no effect and ±100 for the full control effect; nearly all actives have a fitted effect of over 60% in size
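AlphaScreen displacement of biotin-H3(5-23)K14Ac peptide (50 nM final) from BAZ2B (50 nM final) in PBS pH 7.4, 0.01% Tween-20; complex preformed 30 min RT, then compounds (top 110 uM) 30 min RT, beads 20 min dark.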
HP1b chromo inh: HP1-beta chromodomain-methylated histone interaction inhibition; AlphaScreen HP1-beta / biotin-H3K9me3 peptide binding; actives 0.56% (n = 390,000); Potency, µM (series often up to 114 µM), for inactives: at the highest dose activity change, negative = inhibition, usual class: inhibitors; also: nearly all actives have a fitted effect of over 70% in size
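HP1-beta protein (50 nM final) preincubated 30 min at room temperature with biotinylated H3(1-18)K9me3 peptide (50 nM) in PBS pH 7.4, 0.01% Tween-20, then compound added for 30 min. AlphaScreen streptavidin donor/nickel chelate acceptor beads (10 ug/mL final), 30 min dark, luminescence read.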
G9a inh: inhibitors of human histone lysine methyltransferase G9a. Potency, µM (highest dose often 102 µM), inactives show at the highest dose activity, negative = inhibition, actives largely listed as inhibitors. G9a H3K9 monomethylation, AlphaScreen, 2 h. actives 8.8% (n = 350,000). Q96KQ7; also: % is scaled to controls: 0 for no effect and ±100 for the full control effect; nearly all actives have a fitted effect of over 75% in size
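Compounds were preincubated with 20 nM G9a for 15 min, after which biotinylated H3K9 peptide (500 nM) and SAM (20 uM) started a 2 h room-temperature reaction. Monomethylated product was quantified by antibody-based AlphaScreen chemiluminescence.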
JMJD2A Tudor: blocks the human JMJD2A Tudor domain. O75164. AlphaScreen JMJD2A-Tudor / H3K4me3 peptide binding. Potency, µM (series often up to 114 µM), for the others: at the highest dose activity change, negative = inhibition, actives largely listed as inhibitors. actives 4.4% (n = 390,000). AID 504339; also: % is scaled to controls: 0 for no effect and ±100 for the full control effect; nearly all actives have a fitted effect of over 50% in size
Target sequence (O75164 whole entry, looked up, the tested form may be a part): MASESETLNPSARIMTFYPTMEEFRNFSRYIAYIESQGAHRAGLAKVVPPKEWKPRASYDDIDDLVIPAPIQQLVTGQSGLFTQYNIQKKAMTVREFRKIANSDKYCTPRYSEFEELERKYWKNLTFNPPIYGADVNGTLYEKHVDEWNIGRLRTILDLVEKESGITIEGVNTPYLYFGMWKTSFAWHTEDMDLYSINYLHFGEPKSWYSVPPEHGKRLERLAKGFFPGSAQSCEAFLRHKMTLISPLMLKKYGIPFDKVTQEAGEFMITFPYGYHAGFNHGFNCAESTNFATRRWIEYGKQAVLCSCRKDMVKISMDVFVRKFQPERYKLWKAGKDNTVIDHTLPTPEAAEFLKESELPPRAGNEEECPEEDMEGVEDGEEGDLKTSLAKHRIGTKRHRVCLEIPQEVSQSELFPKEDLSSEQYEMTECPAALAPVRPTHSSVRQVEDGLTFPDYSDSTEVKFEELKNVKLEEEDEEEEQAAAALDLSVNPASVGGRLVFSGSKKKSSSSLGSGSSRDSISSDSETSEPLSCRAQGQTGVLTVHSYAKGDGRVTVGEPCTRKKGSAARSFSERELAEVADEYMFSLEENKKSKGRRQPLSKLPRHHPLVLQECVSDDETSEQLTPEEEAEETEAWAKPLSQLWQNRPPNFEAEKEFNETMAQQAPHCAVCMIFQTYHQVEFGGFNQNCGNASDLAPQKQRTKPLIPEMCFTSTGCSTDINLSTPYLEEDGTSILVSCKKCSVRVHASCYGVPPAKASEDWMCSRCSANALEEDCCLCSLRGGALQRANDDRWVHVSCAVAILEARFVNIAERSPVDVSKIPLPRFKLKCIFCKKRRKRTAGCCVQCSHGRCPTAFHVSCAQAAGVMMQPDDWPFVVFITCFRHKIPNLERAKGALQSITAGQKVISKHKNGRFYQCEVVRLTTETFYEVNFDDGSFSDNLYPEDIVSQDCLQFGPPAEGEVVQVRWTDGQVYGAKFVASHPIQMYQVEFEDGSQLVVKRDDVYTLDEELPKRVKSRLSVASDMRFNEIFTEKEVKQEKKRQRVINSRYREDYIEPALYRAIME
PLK1 PBD inh: PLK1 (human) polo-box domain binding inhibition; Potency, µM, for inactives: max response, negative = inhibition, most hits filed as inhibitors; P53350; actives 2.8% (n = 360,000); AID 720504; Plk1 PBD binding of FITC phosphopeptide, fluorescence polarization; also: series mostly up to about 57 µM; % is scaled to controls: 0 for no effect and ±100 for the full control effect; nearly all actives have a fitted effect of over 65% in size
Active calls of the source: *; [ ] = remark or other dose. This is a sample that favours compounds with a hit; in the whole collection about 11% have one here. Calls follow the shape of the dose curve; as a rule, active = well fitted curve in the direction sought with a large enough effect; inconclusive = small, poorly fitted or top-dose-only effect, or another doubt; inactive = no such curve, though single readings can be large; an effect the other way counts as inactive or inconclusive. Potency is read from the fitted curve at half-maximal effect.

For COc1cc(OC)cc(C(=O)OCC(=O)NCCCc2ccccc2)c1 the results were VDR inh -6%, BAZ2B block 8%, HP1b chromo inh 32%, G9a inh 6%[2.33 µM], JMJD2A Tudor 11% and PLK1 PBD inh -14%.
`CC(C)(C)NC(=O)NC(=O)CN1CCN(S(=O)(=O)c2ccc3c(c2)CCCC3)CC1` gave VDR inh -9%, BAZ2B block -17%, HP1b chromo inh 12%, G9a inh 45µM*, JMJD2A Tudor -20% and PLK1 PBD inh 0%.
For COc1ccc(C(=O)N/N=C/c2ccc(OC)c(COc3ccc(F)cc3)c2)cc1 the results were VDR inh -18%, BAZ2B block -27%, HP1b chromo inh 8%, JMJD2A Tudor -10% and PLK1 PBD inh -7%.
Screening COc1ccc(CNC(=O)C2Cc3cc(S(=O)(=O)N4CCCC4)ccc3N2C(C)=O)c(OC)c1 (stereo unspecified) returned VDR inh -3%, BAZ2B block inconclusive, HP1b chromo inh 42%, G9a inh 22µM*, JMJD2A Tudor -23% and PLK1 PBD inh -12%.
For O=C(CSc1n[nH]c(-c2cccnc2)n1)Nc1ccc([N+](=O)[O-])cc1 the results were VDR inh 4%, BAZ2B block -26%, HP1b chromo inh 33%, G9a inh -18%, JMJD2A Tudor 3% and PLK1 PBD inh -3%.
COc1ccc(C(CC(=O)Nc2ccc(Br)cn2)N2Cc3ccccc3C2=O)cc1 (stereo unspecified) was read as VDR inh 14%, BAZ2B block -11%, HP1b chromo inh 18%, G9a inh -14%[59 µM] and JMJD2A Tudor -1%.
`CCn1c(SCC(=O)Nc2ccccc2)nc2c1c(=O)n(C)c(=O)n2C` gave VDR inh 1%, BAZ2B block 3%, HP1b chromo inh 61%, G9a inh 9%[59 µM], JMJD2A Tudor 1% and PLK1 PBD inh -3%.
Cc1ccc(NC(=O)c2cc(N3C(=O)C=CC3=O)ccc2N2CCOCC2)cc1Cl was read as VDR inh 45µM*, BAZ2B block 50µM*, HP1b chromo inh inconclusive, G9a inh 1.6µM*, JMJD2A Tudor 20µM* and PLK1 PBD inh 4.7µM*.
Screening Cc1cc(C)c(S(C)(=O)=O)c(=O)[nH]1 returned VDR inh 11%, BAZ2B block 2%, HP1b chromo inh 18%, G9a inh 13%, JMJD2A Tudor -6% and PLK1 PBD inh -16%.
For Cc1csc(NC(=O)CCCNC(=O)c2ccc(Cl)cc2)n1 the results were VDR inh 2%, BAZ2B block -1%, HP1b chromo inh 25%, G9a inh -5%[12.7 µM], JMJD2A Tudor -16% and PLK1 PBD inh -1%.
Screening CCOCCCNC(=O)C(c1ccc(OC)cc1)N(Cc1cccs1)C(=O)c1ccc(NC(C)=O)cc1 (stereo unspecified) returned VDR inh 8%, BAZ2B block 8%, HP1b chromo inh 14%, G9a inh 9%[59 µM] and JMJD2A Tudor -16%.
Screening O=C(CSc1nc2ccccc2c(=O)n1Cc1ccccc1)Nc1ccc(Br)cc1C(=O)O returned VDR inh inconclusive, BAZ2B block 50µM*, HP1b chromo inh 11%, G9a inh inconclusive, JMJD2A Tudor -28% and PLK1 PBD inh 11µM*.
Screening O=C1CC(N2CCC(c3nc4ccccc4[nH]3)CC2)C(=O)N1c1ccccc1F (stereo unspecified) returned VDR inh -2%, BAZ2B block -22%, HP1b chromo inh -4%, G9a inh 35µM*, JMJD2A Tudor -19% and PLK1 PBD inh inconclusive.
`NS(=O)(=O)c1ccc(CCNC(=O)c2nc(SCc3ccccc3F)ncc2Cl)cc1` gave VDR inh -3%, BAZ2B block -2%, HP1b chromo inh 28%, G9a inh 4%[59 µM] and JMJD2A Tudor -14%.
Screening CN(C)C(=O)c1ccc(NC(=O)CN2CCc3cc4c(cc3C2)OCCCO4)cc1 returned VDR inh -3%, BAZ2B block -27%, HP1b chromo inh 37%, G9a inh 8%, JMJD2A Tudor -8% and PLK1 PBD inh -14%.
O=c1nc(/C=C/c2ccccc2C(F)(F)F)cc(C(F)(F)F)[nH]1 was read as VDR inh 32µM*, BAZ2B block 9%, HP1b chromo inh 28%, G9a inh inconclusive, JMJD2A Tudor -10% and PLK1 PBD inh -20%.
Screening COc1cccc(C2=NOC(C(=O)Nc3cc(C)nn3-c3ccccc3)C2)c1OC (stereo unspecified) returned VDR inh -14%, BAZ2B block 10%, HP1b chromo inh 17%, G9a inh 45µM*, JMJD2A Tudor 6% and PLK1 PBD inh -12%.
`COc1ccc2[nH]c(C)c(C(=O)CN3CCc4cc(OC)c(OC)cc4C3)c2c1` gave VDR inh 0%, BAZ2B block 4%, HP1b chromo inh 12%, G9a inh 50µM*, JMJD2A Tudor -30% and PLK1 PBD inh -18%.
For CN(C)c1cccc(S(=O)(=O)N2CCN(S(=O)(=O)c3ccc4c(c3)OCCO4)CC2)c1 the results were JMJD2A Tudor -23%.
N#C/C(=C\c1ccc(Cl)cc1)c1n[nH]c(Cn2cncn2)n1 was read as VDR inh 2%, BAZ2B block inconclusive, HP1b chromo inh 20%, G9a inh -3%, JMJD2A Tudor inconclusive and PLK1 PBD inh -16%.
Cc1ccc2c(CC(=O)Nc3c(C(=O)c4ccc(F)cc4)oc4ccccc34)coc2c1C was read as VDR inh 12%, BAZ2B block 4%, HP1b chromo inh 59%, G9a inh 10%[59 µM] and JMJD2A Tudor -7%.
For CC(=O)c1cc(NC(=O)c2cccc(C(F)(F)F)c2)c(=O)oc1C the results were VDR inh inconclusive, BAZ2B block -20%, HP1b chromo inh -12%, G9a inh 25µM*, JMJD2A Tudor -20%[11.4 µM] and PLK1 PBD inh 24µM*.
`Cc1cn2c(=O)cc(COC(=O)COc3ccccc3C)nc2s1` gave VDR inh 1%, BAZ2B block 1%, HP1b chromo inh 45%, G9a inh 0%[59 µM] and JMJD2A Tudor -3%.
For COc1ccc(Cl)cc1S(=O)(=O)N1CCN(S(=O)(=O)c2ccc3c(c2)OCCO3)CC1 the results were JMJD2A Tudor -18%.
For CC(C)(C)OC(=O)CNC(=O)c1[nH]cnc1C(=O)NCCCCCNC(=O)OC(C)(C)C the results were VDR inh -5%, BAZ2B block inconclusive, HP1b chromo inh 40%, G9a inh inconclusive, JMJD2A Tudor inconclusive and PLK1 PBD inh -22%.
CN(CC(=O)Nc1ccc(F)cc1)C(=O)c1cc(-c2ccco2)nc2ccccc12 was read as VDR inh -7%, BAZ2B block 40µM*, HP1b chromo inh -14%, G9a inh -10%[0.501 µM], JMJD2A Tudor inconclusive and PLK1 PBD inh inconclusive.
Cc1ccc(C(C)C)c(OCCN)c1 was read as VDR inh -7%, BAZ2B block 5%, HP1b chromo inh 9%, G9a inh inconclusive, JMJD2A Tudor -10% and PLK1 PBD inh -4%.
